This passage reports outcome and AC50 results from PubChem BioAssay (EPA / NIEHS).

Usually AC50 stands for the midpoint of the concentration-response curve, whichever way the signal moves.

Read-out in test [1]: CFLAR gene, CFLAR (gene 8837)
Put plainly: LTEA_HepaRG_CFLAR: Life Technologies and Expression Analysis (LTEA) Assay for CFLAR gene using HepaRG (AID 2283455). To be noted: mRNA level, 48 h; actives raise or lower the signal. In a few lines:
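HepaRG cells were plated for 48 h, switched to serum-free induction medium, then exposed in duplicate for 48 h to 8 concentrations (top 100 uM, half-log steps, 0.5% DMSO). CFLAR mRNA was measured by qRT-PCR, normalized to ACTB, GAPDH and POLR2A.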

Read-out in test [2]: Forkhead box O1 (FOXO1), FOXO1 (gene 2308)
Put plainly: LTEA_HepaRG_FOXO1: Life Technologies and Expression Analysis (LTEA) Assay for Forkhead box O1 (FOXO1) using HepaRG (AID 2283456). To be noted: mRNA level, 48 h; actives raise or lower the signal. A digest of the protocol: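 Differentiated human HepaRG cells in serum-free induction medium were exposed in duplicate for 48 h to eight half-log concentrations (top 100 uM, 0.5% DMSO). FOXO1 mRNA was measured by TaqMan qRT-PCR, normalised to ACTB, GAPDH and POLR2A, and fitted bidirectionally against DMSO.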

The nature of test [3]: CEETOX_H295R_TESTO: CeeTox H295R High-throughput Steroidogenesis Assay for Testosterone (TESTO) (AID 2283457).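 Also: cells exposed to chemicals for 48 h before medium collection.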 The following applies: actives raise or lower the signal. A digest of the protocol: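 Steroidogenesis in H295R cells following OECD 456 with minor changes; 48 h exposure. Medium testosterone by HPLC-MS/MS, DMSO as baseline, with MTT viability run in parallel.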
Read-out in test [4]: growth arrest and DNA damage 45 (GADD45A), GADD45A (gene 1647)
Put plainly: LTEA_HepaRG_GADD45A: Life Technologies and Expression Analysis (LTEA) Assay for growth arrest and DNA damage 45 (GADD45A) using HepaRG (AID 2283458). To be noted: mRNA level, 48 h; actives raise or lower the signal. A digest of the protocol:
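Differentiated HepaRG cells exposed 48 h in serum-free induction medium to 8 concentrations, top 100 uM in half-log steps, 0.5% DMSO. GADD45A mRNA quantified by qRT-PCR, normalized to ACTB, GAPDH and POLR2A; bidirectional fit versus DMSO.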

Read-out in test [5]: ABC Transporter (ABCB1), ABCB1 (gene 5243)
Description: LTEA_HepaRG_ABCB1: Life Technologies and Expression Analysis (LTEA) Assay for ABC Transporter (ABCB1) using HepaRG (AID 2283460). To be noted: mRNA level, 48 h; actives raise or lower the signal. A digest of the protocol: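 Differentiated human HepaRG cells, plated 48 h then switched to serum-free induction medium, were exposed in duplicate to eight half-log concentrations up to 100 uM in 0.5% DMSO for 48 h. ABCB1 mRNA was measured by TaqMan qRT-PCR, normalized to ACTB/GAPDH/POLR2A.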

Read-out in test [6]: growth arrest and DNA damage 45 (GADD45B), GADD45B (gene 4616)
Description: LTEA_HepaRG_GADD45B: Life Technologies and Expression Analysis (LTEA) Assay for growth arrest and DNA damage 45 (GADD45B) using HepaRG (AID 2283461). The following applies: mRNA level, 48 h; actives raise or lower the signal. A digest of the protocol: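 Human HepaRG monolayers receive chemicals for 48 h at eight half-log concentrations, highest 100 uM, in 0.5% DMSO. Expression is measured by TaqMan qRT-PCR and normalized to ACTB, GAPDH and POLR2A.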

Read-out in test [7]: ABC Transporter (ABCC3), ABCC3 (gene 8714)
Description: LTEA_HepaRG_ABCC3: Life Technologies and Expression Analysis (LTEA) Assay for ABC Transporter (ABCC3) using HepaRG (AID 2283462). To be noted: mRNA level, 48 h; actives raise or lower the signal. In a few lines: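 Transcriptional change of ABCC3 in HepaRG after 48 h treatment, determined by qRT-PCR normalized to endogenous controls. Concentrations spanned eight half-log steps to 100 uM in 0.5% DMSO.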

Read-out in test [8]: ABC Transporter (ABCB11), ABCB11 (gene 8647)
Put plainly: LTEA_HepaRG_ABCB11: Life Technologies and Expression Analysis (LTEA) Assay for ABC Transporter (ABCB11) using HepaRG (AID 2283463). To be noted: mRNA level, 48 h; actives raise or lower the signal. A digest of the protocol:
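Differentiated human HepaRG cells were exposed for 48 h in serum-free induction medium to eight half-log concentrations up to 100 uM in 0.5% DMSO. ABCB11 mRNA was quantified by qRT-PCR, normalized to ACTB, GAPDH and POLR2A, and fitted bidirectionally versus DMSO.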

Read-out in test [9]: ABC Transporter (ABCC2), ABCC2 (gene 1244)
Description: LTEA_HepaRG_ABCC2: Life Technologies and Expression Analysis (LTEA) Assay for ABC Transporter (ABCC2) using HepaRG (AID 2283464). The following applies: mRNA level, 48 h; actives raise or lower the signal. A digest of the protocol:
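After plating and 48 h culture, HepaRG medium is replaced with serum-free induction medium and chemicals are added (8 concentrations, max 100 uM, 0.5% DMSO) for 48 h. Total RNA then undergoes qRT-PCR for ABCC2 with housekeeping normalization.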

Read-out in test [10]: Broad substrate specificity ATP-binding cassette transporter ABCG2 (Homo sapiens) (UniProt Q9UNQ0)
Put plainly: LTEA_HepaRG_ABCG2: Life Technologies and Expression Analysis (LTEA) Assay for ABC Transporter (ABCG2) using HepaRG (AID 2283465). To be noted: mRNA level, 48 h; actives raise or lower the signal. In a few lines:
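Differentiated HepaRG cells in serum-free induction medium were exposed for 48 h, in duplicate, to eight half-log concentrations up to 100 uM in 0.5% DMSO. ABCG2 mRNA was measured by TaqMan qRT-PCR, normalized to ACTB, GAPDH and POLR2A, and fitted bidirectionally versus DMSO.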

Read-out in test [11]: ATP-citrate lyase (ACLY), ACLY (gene 47)
Description: LTEA_HepaRG_ACLY: Life Technologies and Expression Analysis (LTEA) Assay for ATP-citrate lyase (ACLY) using HepaRG (AID 2283466). The following applies: mRNA level, 48 h; actives raise or lower the signal. In a few lines: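 Differentiated human HepaRG cells in serum-free induction medium exposed 48 h, in duplicate, to eight half-log concentrations from 100 uM top in 0.5% DMSO; ACLY mRNA measured by qRT-PCR, normalized to ACTB, GAPDH, POLR2A, fitted bidirectionally versus DMSO.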

Read-out in test [12]: Peroxisomal acyl-coenzyme A oxidase 1 (ACOX1) gene, ACOX1 (gene 51)
Put plainly: LTEA_HepaRG_ACOX1: Life Technologies and Expression Analysis (LTEA) Assay for Peroxisomal acyl-coenzyme A oxidase 1 (ACOX1) gene using HepaRG (AID 2283467). The following applies: mRNA level, 48 h; actives raise or lower the signal. A digest of the protocol:
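Differentiated human HepaRG cells were exposed in duplicate for 48 h in serum-free induction medium to eight half-log concentrations up to 100 uM in 0.5% DMSO. ACOX1 mRNA was then quantified by TaqMan qRT-PCR, normalized to ACTB, GAPDH and POLR2A.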

Read-out in test [13]: Alkaline Phosphatase, Placental (ALPP) gene, ALPP (gene 250)
Put plainly: LTEA_HepaRG_ALPP: Life Technologies and Expression Analysis (LTEA) Assay for Alkaline Phosphatase, Placental (ALPP) gene using HepaRG (AID 2283468). The following applies: mRNA level, 48 h; actives raise or lower the signal. A digest of the protocol: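 Using human liver HepaRG cells, chemicals are tested in duplicate over 48 h at half-log concentrations topping at 100 uM; phenobarbital 1 mM serves as induction control. ALPP mRNA change by qRT-PCR, bidirectional fit against vehicle.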

Read-out in test [14]: Bcl-2 (BAD) gene, BAD (gene 572)
Put plainly: LTEA_HepaRG_BAD: Life Technologies and Expression Analysis (LTEA) Assay for Bcl-2 (BAD) gene using HepaRG (AID 2283469). To be noted: mRNA level, 48 h; actives raise or lower the signal. A digest of the protocol:
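Differentiated human HepaRG cells in serum-free induction medium were exposed in duplicate for 48 h to eight concentrations (top 100 uM, half-log steps, 0.5% DMSO). BAD mRNA was quantified by qRT-PCR normalised to ACTB, GAPDH and POLR2A, with bidirectional fitting versus DMSO.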

Read-out in test [15]: Bcl-2 (BAX) gene, BAX (gene 581)
Description: LTEA_HepaRG_BAX: Life Technologies and Expression Analysis (LTEA) Assay for Bcl-2 (BAX) gene using HepaRG (AID 2283470). The following applies: mRNA level, 48 h; actives raise or lower the signal. In a few lines: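 Differentiated HepaRG cells exposed 48 h in serum-free induction medium, eight half-log concentrations from 100 uM, in duplicate, 0.5% DMSO vehicle. BAX mRNA by TaqMan qRT-PCR, normalised to ACTB, GAPDH and POLR2A.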

Read-out in test [16]: adenosine kinase (ADK) gene, ADK (gene 132)
Description: LTEA_HepaRG_ADK: Life Technologies and Expression Analysis (LTEA) Assay for adenosine kinase (ADK) gene using HepaRG (AID 2283471). To be noted: mRNA level, 48 h; actives raise or lower the signal. In a few lines:
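Following 48 h exposure of HepaRG cells in 0.5% DMSO (top concentration 100 uM, duplicate wells), ADK mRNA induction or suppression was measured by qRT-PCR, normalised to ACTB/GAPDH/POLR2A, and fitted bidirectionally relative to vehicle.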

Read-out in test [17]: BCL2L11 (gene 10018)
Put plainly: LTEA_HepaRG_BCL2L11: Life Technologies and Expression Analysis (LTEA) Assay for Bcl-2 (BCL2L11) gene using HepaRG (AID 2283473). The following applies: mRNA level, 48 h; actives raise or lower the signal. A digest of the protocol:
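Human hepatic HepaRG cultures are treated 48 h with test chemicals (maximum 100 uM, 0.5% DMSO vehicle). Expression of BCL2L11 is measured by qRT-PCR against ACTB, GAPDH and POLR2A, with activity in either direction scored relative to vehicle.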

Read-out in test [18]: Apolipoprotein A-V (APOA5) gene, APOA5 (gene 116519)
Description: LTEA_HepaRG_APOA5: Life Technologies and Expression Analysis (LTEA) Assay for Apolipoprotein A-V (APOA5) gene using HepaRG (AID 2283474). The following applies: mRNA level, 48 h; actives raise or lower the signal. In a few lines:
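Concentration-response of APOA5 expression in HepaRG: eight half-log doses to 100 uM, 48 h, qRT-PCR normalized to ACTB/GAPDH/POLR2A, bidirectional fitting with 0.5% DMSO as baseline.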

Read-out in test [19]: Forkhead box O3 (FOXO3), FOXO3 (gene 2309)
Description: LTEA_HepaRG_FOXO3: Life Technologies and Expression Analysis (LTEA) Assay for Forkhead box O3 (FOXO3) using HepaRG (AID 2283459). To be noted: mRNA level, 48 h; actives raise or lower the signal. In a few lines: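 Differentiated human HepaRG cells in serum-free induction medium were exposed in duplicate for 48 h to eight half-log concentrations up to 100 uM in 0.5% DMSO. FOXO3 mRNA was quantified by qRT-PCR, normalized to ACTB, GAPDH and POLR2A, with bidirectional fitting versus DMSO.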

The source made the active and inactive calls. The calls were made as follows: active = hit-call score of the fitted dose curve at least 0.9, where 1 is the maximum; inactive = score below 0.9.

Sequence of Broad substrate specificity ATP-binding cassette transporter ABCG2 (Homo sapiens) (Q9UNQ0 whole entry, looked up): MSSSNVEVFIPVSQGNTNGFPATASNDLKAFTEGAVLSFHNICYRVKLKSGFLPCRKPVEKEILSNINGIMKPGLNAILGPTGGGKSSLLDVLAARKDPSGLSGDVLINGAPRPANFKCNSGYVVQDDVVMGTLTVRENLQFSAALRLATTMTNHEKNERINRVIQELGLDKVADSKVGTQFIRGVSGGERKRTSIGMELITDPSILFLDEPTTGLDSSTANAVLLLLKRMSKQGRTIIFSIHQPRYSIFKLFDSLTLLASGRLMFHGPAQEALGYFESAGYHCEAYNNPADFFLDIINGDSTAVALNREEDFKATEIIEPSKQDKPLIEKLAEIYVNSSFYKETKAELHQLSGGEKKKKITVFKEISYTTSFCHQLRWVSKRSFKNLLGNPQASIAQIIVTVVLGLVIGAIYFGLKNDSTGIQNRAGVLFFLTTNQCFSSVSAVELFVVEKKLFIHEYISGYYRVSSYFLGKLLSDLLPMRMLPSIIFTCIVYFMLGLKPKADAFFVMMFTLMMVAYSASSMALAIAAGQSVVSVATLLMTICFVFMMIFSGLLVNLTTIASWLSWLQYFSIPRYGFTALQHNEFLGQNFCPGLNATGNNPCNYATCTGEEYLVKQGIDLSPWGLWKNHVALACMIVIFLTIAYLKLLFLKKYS

Consider `CCC(=O)O[C@H]1CC[C@H]2[C@@H]3CCC4=CC(=O)CC[C@]4(C)[C@H]3CC[C@]12C`, for which the outcome in [1], in test [2], in test [4], in [5], in test [7] and in test [9] was inactive. In addition, the result in [10], in test [11], in [12], in [13], in test [14] and in test [15] was inactive. For the same compound, the result in [16], in test [17] and in test [18] was inactive. Further, the AC50 was 3.77 µM (active) in [3], 0.101 µM (active) in test [6] and 9.78 µM (active) in test [8].
As for `ClC1=C(Cl)[C@]2(Cl)[C@@H]3[C@@H](Cl)[C@H]4O[C@H]4[C@@H]3C1(Cl)C2(Cl)Cl`, the outcome in test [1], in test [2], in test [4], in test [19], in [6] and in test [7] was inactive. The compound was called inactive in test [8], in [9], in test [12], in [13], in test [14] and in test [15]. The outcome in test [17] and in test [18] was inactive. Besides, the AC50 in test [5] is 6.62 µM (active); in test [10] it was 15.8 µM (active); in test [11] it was 75 µM (active).
As to `Oc1c(Cl)c(Cl)c(Cl)c(Cl)c1Cl`, the AC50 in test [1] was 2.17 µM (active); in test [2] it was 6.85 µM (active); in [4], 6 µM (active); in test [5] it was 2.1 µM (active); in [6] it was 15 µM (active); in test [7], 2.09 µM (active). Also, the AC50 in test [8] is 3.29 µM (active); in [9], 2.03 µM (active); in test [10] it was 6.05 µM (active); in [11], 1.61 µM (active); in [12], 3.29 µM (active); in test [13], 5.48 µM (active). Also, the figures for the AC50 in test [16], in test [17] and in test [18] were 6.68 µM (active), 6.24 µM (active) and 3.95 µM (active), respectively. Besides, the compound was called inactive in test [14] and in [15].
With `Cc1ccc(O)c(C)c1`, the call in test [1], in test [2], in [4], in [5], in [6] and in test [7] was inactive. Further, the outcome in test [8], in test [9], in [10], in [11], in [12] and in test [13] was inactive. For the same compound, the outcome in test [14], in test [15], in [17] and in test [18] was inactive.
